# According to ChEMBL document CHEMBL4513216, “Probing the Open Global Health Chemical Diversity Library for Multistage-Active Starting Points for Next-Generation Antimalarials” (ACS Infect Dis, 2020):
# The campaign covered roughly 69,000 compounds. About 8,600 (12%) showed an effect of 50% or more. The sample as a whole holds a higher share of strong results than the screen did.
# Test system: Plasmodium berghei
# Assay: Screen against P. berghei liver stage (PbLuc), transformed with Luciferase, at 10uM
# Type: functional, HepG2
# Conditions: tested at 10 uM
row,Compound,INHIBITION [%]
1,COc1ccc(O[C@H]2COCCN(C(=O)c3ccno3)C2)cc1,-11.1
2,Cc1ccc(CN2CCC(c3cnccn3)CC2)s1,18.9535
3,CC(C)c1nc(C2CCCN(C(=O)c3ccc4[nH]nnc4c3)C2)no1 (stereo unspecified),-6.14
4,CNC(=O)CN1CCOCC12CCN(CCc1ccccc1)CC2,38.1
5,Cn1nc(Cn2cccn2)c2c1CN(C1CCOC1)C2 (stereo unspecified),-4.02
6,Cc1cc(-c2n[nH]c3c2CN(S(=O)(=O)c2ccsc2)CC3)c(C)o1,54.4
7,Cc1oncc1C(=O)N1CC[C@H]2[C@H]1CCN2S(C)(=O)=O,62.9
8,Cc1cc(C(=O)N2CCCC(n3cccn3)C2)c(C)n1C1CC1 (stereo unspecified),5.7
9,CC(C)c1nnc(CCC(=O)N2CCCC(c3cnccn3)C2)o1 (stereo unspecified),26.7
10,Cc1cn2c(n1)CCC(NC(=O)CCCn1cncn1)C2 (stereo unspecified),29.2
11,Cc1nc(-c2cccc(C(=O)O)c2)c[nH]1,-34.8
12,Cc1cc(CNCc2c(C)n(CC(C)C)c3ccccc23)[nH]n1,27.4
13,CN(Cc1ccccn1)C(=O)c1nc(S(C)(=O)=O)n2ccccc12,36.85
14,Cc1ccc2cccc(Oc3nc(C)c(C(=O)O)s3)c2n1,12.7
15,CCN(CC)S(=O)(=O)CC(=O)N1CCc2ccc(F)cc21,67.4
16,COc1ccc(CN(C)c2ncc(S(N)(=O)=O)s2)c(OC)c1,-28.2
17,CC(=O)N1CCC(NC(=O)N2CCN(c3cnccn3)CC2)CC1,48.2
18,CC1(C(=O)N2CCOCC2)CN(Cc2ccccn2)CCO1 (stereo unspecified),44.4
19,O=C(CC1[C@H]2CN(Cc3ccsc3)C[C@@H]12)N1CCCC1 (stereo partly specified),7.5
20,CC(C)Nc1nc(N2CCOCC2)nc2c1CN(Cc1ccoc1)CC2,55.2
21,Cn1ncc2ccc(C3CCCN(Cc4cccs4)C3)nc21 (stereo unspecified),20.74
22,CCc1c(C)nc2cc(C3CCN(Cc4ccc(F)cc4)C3)nn2c1O (stereo unspecified),66.5

row,Compound,INHIBITION [%]
1,CSC(C)C(=O)NCCC(=O)N1CCN(c2ccccn2)CC1 (stereo unspecified),39.2
2,Cc1nc(N2CCOCC2)ncc1-c1cc(O)nc(N2CCCCC2)n1,20.9
3,Cc1cc(Cl)ccc1NCc1ccc(C(=O)N(C)C)[nH]1,3.03
4,Cc1cccc(NC(=O)C(C)Nc2cccc(CN3CCOC3=O)c2)c1 (stereo unspecified),-18.15
5,CN1CCCn2c(nc(CNC(=O)c3ccsc3)cc2=O)C1,35.8
6,O=C(Cc1ccc(F)cc1)N1CCn2cc(Cn3cncn3)nc2C1,-13.2
7,O=C(c1sccc1C1CC1)N1CCN(c2ncccn2)CC1,49.1
8,COc1ccccc1CNC(=O)C1=NN(c2ccc(C)cc2)C(=O)CN1,18.1
9,COc1ccc(OC)c(CN(C)c2ncc(S(N)(=O)=O)s2)c1,-54.4
10,CCNc1cc2c(nn1)CCN(C(=O)c1cc3cccc(C)c3o1)C2,70.8
11,c1ccc(CO[C@H]2CN(c3ncccn3)C[C@@]23CCCO3)cc1,-42.1
12,Cc1nn(C)cc1C1SCC(=O)Nc2c1c(O)nn2C(C)C (stereo unspecified),30.5
13,CN1CCN(CCNC(=O)C(OC2CCCC2)c2ccccc2)CC1 (stereo unspecified),35.2
14,CCC1c2cccn2CCN1C(=O)c1cc(OC)nc(OC)n1 (stereo unspecified),19.7
15,CCN(CC(=O)N(C)C)C(=O)c1ccc(-c2nc(C)cs2)cc1,30.9
16,Cc1ncc(CN2CCCN(Cc3noc(C4CC4)n3)CC2)s1,-36.1
17,CNCC[C@H]1CC(C)(C)Oc2ccc(OC)cc21,42.6
18,Cc1cc(C)n(C2CN(c3ncnc4c3CCC4)C2)n1,0.868
19,CN(C)CCn1ccnc1C1CCCN(c2cc(N)ncn2)C1 (stereo unspecified),28
20,O=C1OCCN1c1cccc(CNS(=O)(=O)Cc2ccc(F)cc2)c1,18.9
21,COc1ccc(C(C)NCCC(N)=O)cc1F (stereo unspecified),49.4
22,CC(C)CCC(=O)NC(C#N)CC(C)C (stereo unspecified),9.91

row,Compound,INHIBITION [%]
1,O=C1CCC(CCC(=O)N2CCCC2c2nccs2)=NN1 (stereo unspecified),27.6
2,Cc1cn2c(n1)C(CNCc1cccc3c1OCO3)CCC2 (stereo unspecified),62
3,CN(C)C(=O)COC[C@@H]1CC[C@H]2[C@H](CCN2c2ncccn2)O1,0.542
4,Cc1nc(NC2CC2)c2c(n1)c(C)nn2C,29.3
5,CNS(=O)(=O)c1ccc(CN2CCN3CCNC(=O)C3C2)cc1 (stereo unspecified),49.9
6,CN(C)CC1CN(Cc2coc(-c3cccc(F)c3)n2)CCO1 (stereo unspecified),11.2
7,Cn1nccc1C(=O)NCCN1CCC(O)(c2ccc(F)cc2)CC1,14.65
8,COCCN1CCN(c2ccc(CN(C)C)cn2)CC1,-14.3
9,Cc1cc(C)cc(C(=O)NCc2ncnn2C)c1,57.2
10,CC(C1CCN(Cc2cnn(C)c2C2CC2)CC1)N1CCN(C)CC1 (stereo unspecified),29
11,COc1ccc2c(c1)C1(CCN(Cc3ccccn3)CC1)N(C)CC2,-73.3
12,CCn1ccnc1CN1CCN(CCCS(C)(=O)=O)CC1C (stereo unspecified),8.31
13,Cc1nnsc1CN(C)Cc1ccc(C(=O)Nc2sccc2C#N)cc1,55.4
14,O=S(=O)(Cc1ccccc1F)NCCN1CCOCC1,-11.9
15,Cc1ccc(CN2CCN(Cc3ccncc3)CC2=O)cc1,50.3
16,O=C(Cc1ccncc1)N1CCC2(CC1)CC(c1ccccc1)CO2 (stereo unspecified),95.5
17,Cc1nc(C)n(CC2CCCN(Cc3nc(C4CC4)no3)C2)n1 (stereo unspecified),60.6
18,CC(C)(C)c1cnc(CN2CCC(NC(=O)CC3CCCC3)CC2)o1,28.7
19,c1cnnc(N2CCCC2CNc2ncnc3c2CCC3)c1 (stereo unspecified),-24.2
20,COc1cccc(CCN2C[C@H]3CCNCC[C@H]3S2(=O)=O)c1,24.6
21,CCOc1ccc(C(=O)N2C[C@@H]3CC[C@H]2CN(C)C3)cc1OCC,28
22,Cc1cc(C[C@@H]2CCC[C@H]2NCc2ccccc2C(F)(F)F)on1,70.5

row,Compound,INHIBITION [%]
1,COC(=O)c1ccc(NC(C)c2ccc3c(c2)CCC(=O)N3)nn1 (stereo unspecified),19.7
2,COCc1cnc2n1CCN(Cc1cccnc1)C2C (stereo unspecified),-0.182
3,COc1ccc(CN2CC[C@@H]3CN(S(C)(=O)=O)CCO[C@@H]3C2)cc1,-0.804
4,NC(=O)C1(CCCc2ccccn2)CCCN(Cc2ccncc2)C1 (stereo unspecified),54.5
5,O=C(Nc1nc2c(s1)CNCC2)NC1CCCC1,44.5
6,N#Cc1ccccc1OCCN1CCCCC1Cn1cncn1 (stereo unspecified),6.56
7,c1csc(CN2C[C@H](OCC3CC3)[C@H]3COC[C@H]32)n1,12.6
8,Cc1nccn1CCCN1CCCC(c2ccccc2)C1 (stereo unspecified),49.4
9,CC(C)NC(=O)N1CCC2(CC(=O)N(c3ccccc3)C2)C1 (stereo unspecified),28.4
10,CS(=O)(=O)CCCNC1CCCN(Cc2noc(C3CC3)n2)C1 (stereo unspecified),19.5
11,CCN(CC)CCNC(=O)CCc1c(C)nn(-c2ccccc2Cl)c1C,48
12,COCC(=O)NCC[C@H]1CC(C)(C)Oc2ccccc21,57.5
13,CCC(=O)NC(Cc1cc(N(C)C)nc(C2CC2)n1)c1ccccc1 (stereo unspecified),33.8
14,COCC(NC(=O)c1ccco1)c1cccc(C(F)(F)F)c1 (stereo unspecified),-31.6
15,Cc1cnn(CC2CN(Cc3cccc(OC(C)C)c3)CCO2)c1 (stereo unspecified),70.3
16,CC=C(C)C(=O)NS(=O)(=O)c1ccc(C(F)(F)F)cc1,13.2
17,COc1ccc(Cl)cc1S(=O)(=O)N(C)CC(=O)Nc1cccnc1,33.4
18,Cc1cc(CN2CCCC2)cc(Oc2nc(C)cnc2C)c1,89.4
19,CC(NCc1ccsc1)c1ccc2c(c1)NC(=O)CO2 (stereo unspecified),22.15
20,CCO[C@H]1CO[C@@]2(CCN(Cc3ccc4c(c3)OCO4)C2)C1,-20.8
21,CC(CNS(N)(=O)=O)c1ccc(F)c(F)c1 (stereo unspecified),31.1
22,COc1cc(C)nc(N2CCN(C(=O)c3cccc(C#N)c3)CC2)n1,8.64

row,Compound,INHIBITION [%]
1,COc1cccc2c1OCC(Cc1cc(C(=O)N3CCCC3)ccn1)C2 (stereo unspecified),57.2
2,CS(=O)(=O)N1CCCC(c2nc(-c3ccccc3)c[nH]2)C1 (stereo unspecified),50.4
3,COc1cccc(CN2CC[C@H](c3nnc(C)o3)C2)c1,-30
4,CCN(Cc1ccoc1)c1ncc(S(N)(=O)=O)s1,20.8
5,Cc1nc(C2CCN(C(=O)c3ccnn3C)CC2)c2sccn12,15.9
6,O=S(=O)(Cc1ccccc1)c1nnc(N2CCCC2)s1,53.8
7,COc1cccc(-c2n[nH]cc2-c2nc(CN3CCCC3)no2)c1,34
8,c1cncc(NCCNC2CSCCSC2)c1,57.5
9,COCc1nc(NC(C)Cc2cc(C)n[nH]2)c2cnn(C)c2n1 (stereo unspecified),25.4
10,OCCCN1CCOC(c2ccc(F)cc2)C1 (stereo unspecified),30.2
11,O=C(Nc1cc(F)ccc1OCC1CCCO1)N1CCCC1 (stereo unspecified),17.8
12,Cc1c(S(=O)(=O)NC2CC2)cc2c(C)cc(=O)n3c2c1CCC3,-17.1
13,COCc1nc(C(=O)N2CCCC2c2cccc(C)c2)cs1 (stereo unspecified),-23.8
14,CCCC(O)CN1CCC(=O)N(CCOC)Cc2cc3c(cc21)OCO3 (stereo unspecified),22.2
15,Cc1ccc(-n2cc(C(=O)N3CCCC(n4cccn4)C3)nn2)cc1 (stereo unspecified),-2.19
16,Cc1ccc2c(c1)OC(C)CN2C(=O)c1c[nH]c(C)cc1=O (stereo unspecified),26.9
17,Cn1ccc(C(=O)N2CCOC(c3ccccn3)C2)cc1=O (stereo unspecified),-5.71
18,O=C(c1cnccn1)N1C[C@@H](c2ccccc2)[C@@]2(CCNC2=O)C1,74.8
